PubChem BioAssay (NCATS)
Records with an inconclusive call do not appear. Values without a mark were called inactive. Calls of active or inactive are those of the source. Calls follow the shape of the dose curve; as a rule, active = well fitted inhibition curve with a large enough effect; inconclusive = small, poorly fitted or top-dose-only effect; inactive = no such curve, though single readings can be large or run the other way.

Assay: S16 Schwann cell PMP22 intronic element firefly luciferase assay (AID 624032); also: nearly all actives have a fitted effect of over 30% in size
Conditions: S16 rat Schwann cells, PMP22 element FLuc, 24 h; series mostly up to 57.5 µM; activity change, negative = inhibition: at the top concentration
Text: Charcot-Marie-Tooth-Association [CMTA]
National Center for Advancing Translational Sciences [NCATS]
Charcot-Marie-Tooth (CMT) disease was first characterized by Jean-Martin Charcot and Pierre Marie in France and, independently, by Howard Henry Tooth in England in 1886. CMT is one of the most common inherited neurological diseases, affecting approximately 1 in 2,500 Americans. […] The most prevalent type of CMT is known as CMT1A and caused by a duplication of the PMP22 gene which leads to over-expression of this protein. PMP22 is a glycosylated intrinsic membrane protein accounting for 2-5% of the myelin protein content, and its over-expression results in demyelination and subsequently axonal loss.
A pair of cellular transcription-based assays was developed in the S16 rat Schwann cell lines (Hai, M., et al., 2002) stably transfected with orthogonal reporters - firefly luciferase (Fluc) and beta-lactamase (beta-Lac) - whose expression is driven by an intronic regulatory element of the PMP22 gene (Jones, E.A., et al., 2011) to recapitulate endogenous expression of PMP22. The current assay employs Fluc to report on PMP22 expression. A comprehensive library of approved drugs, the NCGC Pharmaceutical Collection (Huang, R., et al., 2011), was screened in the cross-validating platform of the orthogonal reporter assays to identify drug modulators inhibitory towards PMP22 expression.
A set of counter-screens was devised to address non-specific activity of the library. An ATP-dependent CellTiter-Glo assay (developed by Promega Corp) was utilized to control cell viability. In addition, biochemical Fluc enzyme assay was performed to assess direct inhibition of the Fluc enzymatic activity.
Hai, M., Muja, N., DeVries, G.H., Quarles, R.H. and Patel, P.I. Comparative analysis of Schwann cell lines as model systems for myelin gene transcription studies. J Neurosci Res, 2002. 69(4): pp 497-508
Huang, R., Southall, N., Wang, Y., Yasgar A., Shinn P., Jadhav, A. , Nguyen, D.-T. and Austin, C.P., The NCGC pharmaceutical collection: a comprehensive resource of clinically approved drugs enabling repurposing and chemical genomics. Sci Transl Med, 2011. 3(80): p. 80ps16.
S16 Schwann cell PMP22 intronic element firefly luciferase assay
The FLuc-expressing S16 cells were seeded in white solid 1536-well plates at between 500-750 cells/4uL in DMEM medium containing 10% FBS, w/o phenol red. After overnight incubation at 37 degree Celsius/5% C02, 23 nL of compounds or DMSO were delivered to each well using a pin tool, followed by 24h-incubation at 37 degree Celsius/5% C02. Then 4 uL ONE-Glo luminescent substrate mix (Promega) was added to each well. Luminescence was measured on a ViewLux plate reader (Perkin Elmer). The % activity was determined by normalizing to the average readings of PTC124 (a positive control) - treated cells relative to DMSO-treated cells (0% Activity). The concentration-effect curves were then classified based on curve quality (r2), response magnitude and degree of measured activity.
Potency is read from the fitted curve at half-maximal effect.

Point of comparison: CC(C)(COP(=O)(O)OP(=O)(O)OC[C@H]1O[C@@H](n2cnc3c(N)ncnc32)[C@H](O)[C@@H]1OP(=O)(O)O)C(O)C(=O)NCCC(=O)NCCS (stereo not given in full), “activity change, negative = inhibition” value 37.3%. Against it:
- Nc1nccs1 — lower, 2%
- OCC1(CO)COC(C(Cl)(Cl)Cl)OC1 — lower, 0.248%
- CC(=O)Oc1cccc2c1C(=O)c1c(OC(C)=O)cc(C(=O)O)cc1C2=O — lower, -18.2%
- FC(F)OC(Cl)C(F)(F)F (stereo not given) — lower, -6.77%
- O=P(O)(O)CP(=O)(O)O — lower, 3.66%
- CN1c2c(nc(N)[nH]c2=O)NCC1CNc1ccc(C(=O)NC(CCC(=O)O)C(=O)O)cc1 (stereo not given) — lower, 2.4%
- CC/C=C\C/C=C\C/C=C\C/C=C\C/C=C\C/C=C\CCC(=O)O — lower, -1.82%
- O=P(O)(O)OC[C@H]1O[C@](O)(COP(=O)(O)O)[C@@H](O)[C@@H]1O — lower, -5.64%
- CC(C)C1=CC2=CC[C@@H]3[C@](C)(CCC[C@@]3(C)C(=O)O)[C@H]2CC1 — lower, 19.2%
- NC(N)=NCC1COc2ccccc2O1 (stereo not given) — lower, 5.12%
- NC(=S)NS(=O)(=O)c1ccc(N)cc1 — lower, 11.1%
- NC(N)=O — lower, 6.1%
- NCCO/C=C/[C@H](N)C(=O)O — lower, -10.8%
- O=C(O)[C@H]1C(=CCO)O[C@H]2CC(=O)N12 — lower, 10.4%
- COC(=O)CCC[N+](C)(C)C — lower, -6.13%
- CC(CC=O)CCCC(C)(C)O (stereo not given) — lower, 3.58%
- CCN(CC)C(=O)c1cccnc1 — lower, -16.5%
- O=P(O)(O)O — lower, 5.48%
- CS(=O)(=O)c1ccc([C@@H](O)[C@@H](COC(=O)CN)NC(=O)C(Cl)Cl)cc1 — lower, 6.67%
- COc1ccc(C(=O)c2ccc(C)cc2)c(O)c1 — higher, 176%
- CCOC(C)OCC — lower, 24.1%
- CCCCO — lower, -15.8%
- O=C(O)c1ccc(NC(=O)[C@H](Cc2ccc(O)cc2)NC(=O)c2ccccc2)cc1 — lower, -0.363%
- CC(C)[C@H](N)C(=O)OCC(CO)OCn1cnc2c(=O)[nH]c(N)nc21 (stereo not given in full) — lower, 0.55%
- C=C(C)C1CC=C(C)CC1 (stereo not given) — lower, 5.46%
- CN(C)CCCSc1ccccc1NC(=O)/C=C/c1ccccc1 — lower, 22.3%
- CN[C@@H]1[C@H](O[C@H]2[C@H](O[C@H]3[C@H](O)[C@@H](O)[C@H](N=C(N)N)[C@@H](O)[C@@H]3N=C(N)N)O[C@@H](C)[C@]2(O)C=O)O[C@@H](CO)[C@H](O)[C@H]1O — lower, -3.99%
- O=[n+]1ccn([O-])c2ccccc21 — lower, 2.5%
- CN1C(=O)C[C@@H](C(=O)N[C@@H](Cc2cnc[nH]2)C(=O)N2CCC[C@H]2C(N)=O)NC1=O — lower, -0.381%
- CN1CCCC(CN2c3ccccc3Sc3ccccc32)C1 (stereo not given) — lower, -40.7%
- O=C(NNCNNC(=O)c1ccncc1)c1ccncc1 — lower, 5.37%
- O=P(O)(O)OC[C@H](O)CO — lower, -5.49%
- OC[C@H]1O[C@@H]2O[C@H]3[C@H](O)[C@@H](O)[C@@H](O[C@H]4[C@H](O)[C@@H](O)[C@@H](O[C@H]5[C@H](O)[C@@H](O)[C@@H](O[C@H]6[C@H](O)[C@@H](O)[C@@H](O[C@H]7[C@H](O)[C@@H](O)[C@@H](O[C@H]1[C@H](O)[C@H]2O)O[C@@H]7CO)O[C@@H]6CO)O[C@@H]5CO)O[C@@H]4CO)O[C@@H]3CO — lower, 4.14%
- COc1ccc(/C=N/NC(=O)c2ccncc2)c(C(=O)O)c1OC — lower, -14.3%
- CC(CNC(=O)c1cccnc1)NC(=O)c1cccnc1 (stereo not given) — lower, -1.49%
- CCCCCc1ccc(C)cc1O — lower, -13.2%

For COc1cc(C)c(/C=C/C(C)=C/C=C/C(C)=C/C(=O)O)c(C)c1C, the Potency was 0.572 µM (active).
In the case of Cn1c(=O)c2c(ncn2CCOC(=O)C(C)(C)Oc2ccc(Cl)cc2)n(C)c1=O, the Potency is reported as 32.2 µM (active).
In the case of Cc1cc(-c2ccc(N=Nc3c(S(=O)(=O)O)cc4cc(S(=O)(=O)O)cc(N)c4c3O)c(C)c2)ccc1N=Nc1c(S(=O)(=O)O)cc2cc(S(=O)(=O)O)cc(N)c2c1O, the Potency is reported as 12.8 µM (active).
